# Laboratory results from PubChem BioAssay (NCI).
# About 83,000 compounds went through this panel and 20% of them were active in at least one assay; those are over-represented in the sample as a whole.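 48-hour exposure, single concentration, 96-well plates; percent growth endpoint where 0 means no net growth. Active: below 10.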 Unmarked numbers belong to inactive results. Active and inactive are the calls of the source.
# Legend:
# Experiment in all cases: NCI-60 one-dose screen, 48 h (100 = growth as untreated, 0 = no growth, -100 = all killed)
# Conditions in all cases: 10 µM unless noted
# [1] = test system: SR leukemia
# [2] = test system: RPMI-8226 leukemia
# [3] = test system: OVCAR-8 ovarian
# [4] = test system: OVCAR-5 ovarian
# [5] = test system: OVCAR-4 ovarian
# [6] = test system: SK-OV-3 ovarian
# [7] = test system: IGROV1 ovarian
# [8] = test system: OVCAR-3 ovarian
# [9] = test system: HS 578T breast
# [10] = test system: NCI/ADR-RES ovarian
# [11] = test system: T-47D breast
# [12] = test system: BT-549 breast
# [13] = test system: MDA-MB-435 melanoma
# [14] = test system: SW-620 colon
# [15] = test system: MCF7 breast
# [16] = test system: HCT-116 colon
# [17] = test system: HCC-2998 colon
# [18] = test system: KM12 colon
SMILES,growth [1],growth [2] [%],growth [3] [%],growth [4] [%],growth [5],growth [6] [%],growth [7] [%],growth [8],growth [9] [%],growth [10] [%],growth [11] [%],growth [12] [%],growth [13],growth [14],growth [15] [%],growth [16],growth [17] [%],growth [18] [%]
CCN(CC)CCCNC(=O)c1ccc(N)cc1O,98.3%,94.7,103,98.9,118%,105,91.8,107%,98.4,96.1,107,98.7,117%,96.2%,96.8,94.7%,78.8,106
CC(C)N(CCOC(=O)Nc1ccccc1Cl)C(C)C,89.7%,96,99.7,111,119%,102,107,112%,95.8,105,107,88.5,113%,103%,104,84.9%,102,104
C=C(Cl)COC(=O)C(C)(C)O,91.2%,99.5,98.7,102,93.3%,97.2,109,109%,110,95.2,99.1,104,104%,107%,93.3,99.4%,102,102
CCOC(=O)C1C(=O)C=C(c2cnccn2)CC1c1ccc(OC)c(OC)c1 (stereo unspecified),89.6%,90,92.3,103,109%,82.2,105,106%,99.8,98.2,83.5,71.5,106%,106%,93.1,79.7%,99,102
Cc1ccc(NSc2ccccc2[N+](=O)[O-])cc1,9.72% (active),19.9,33.1,49.7,73.2%,28.3,38,7.41% (active),32.2,14,27.3,34.1,-26.2% (active),26.9%,30.4,20.3%,31.4,20.3
COc1cc(-c2cccc([N+](=O)[O-])c2)c(-c2nc(-c3ccccc3)c(-c3ccccc3)n2C2CC2)cc1OC,57.2%,10.8,62.8,87.3,62.2%,80,78.5,66.5%,83.4,62,23.9,47.2,67.4%,76.3%,34.8,26.8%,81.2,67.3
O=C(Oc1ccc([N+](=O)[O-])cc1)c1ccc(CBr)cc1,74.7%,81.6,96.2,103,111%,147,90.7,114%,96.7,99.3,125,105,98.8%,94.9%,75.1,87.8%,103,103
N[C@@H]1CCC[C@H]1NCCCCN1C(=O)c2cccc3cccc(c23)C1=O,18.1%,77.7,45,80.9,47.2%,96.9,59.9,69.9%,71.8,82.4,86.3,78.9,83.3%,38%,70,50.3%,60.1,63.5
NS(=O)(=O)c1cn(-c2ncnc3nc[nH]c23)ccc1=O,132%,74.7,107,93.1,95.1%,82.2,97.2,103%,102,105,76.7,109,103%,95.1%,104,94.5%,107,92.9
Cc1ccc(Nc2ccc(Nc3ccc(C)cc3S(=O)(=O)O)c3c2C(=O)c2ccccc2C3=O)c(S(=O)(=O)O)c1,108%,87.8,97.6,106,102%,111,114,95.5%,88.7,102,111,103,103%,92%,92.2,87%,112,96.7
O=C(c1ccccc1)c1ccc(Cl)c([N+](=O)[O-])c1,-3.1% (active),82.3,97.8,99.1,99.5%,108,43.6,75.7%,87.7,108,71.5,106,89.5%,16.8%,91.3,45.2%,88.4,106
COc1cc2nc(Nc3ccc(F)cc3)nc(N)c2cc1OC,64.2%,76.8,93.1,99.1,97.7%,110,107,91.3%,111,87.6,83.2,93.9,96.2%,103%,82.9,89.4%,113,94.7
CCNCCNc1cc(-c2ccc(F)cc2)c(C#N)c2nc3ccccc3n12,-23% (active),36.4,42.2,89.9,31%,94.5,60.4,0.676% (active),64.2,55.4,21.3,70.9,-62.7% (active),10.8%,35.4,24.5%,53.5,66.4
COc1ccc(C2CC(c3cnccn3)=NN2)cc1OC (stereo unspecified),79.3%,82.6,96.8,114,118%,105,108,102%,97.4,102,98.7,83.1,117%,109%,92.8,85.7%,99.4,109
CCNCCNc1cc(-c2ccc(C(=O)OC)cc2)c(C#N)c2nc3ccccc3n12,-7.47% (active),20.8,31.5,102,-19.2% (active),81.7,53.5,-57% (active),59.3,57,18.6,68.2,73.2%,2.26% (active),53.8,-19.5% (active),49,50.8
O=C(Nc1ccccc1)c1sc(-c2cccc(C(F)(F)F)c2)cc1O,62.5%,35.5,66,104,76.1%,74.6,66.5,53.1%,63.8,83.2,59.3,70.8,77.9%,76.1%,74.7,67.9%,98.2,92.3
C(=C\c1nc2ccccc2[nH]1)/c1nc2ccccc2[nH]1,93.3%,89.9,97.6,111,97.1%,98.4,93.1,109%,100,94.3,78.2,118,104%,108%,74.4,104%,88.4,98.1
